Assay outcomes from PubChem BioAssay.
Sampled rows, rich in hits. Any-hit rate of the full collection: about 1.7%.
PTPN22 act: activators of human LYP (PTPN22) phosphatase; Q9Y2R2; activation, % at 2 µM; 96,000 compounds, 0.11% hits; recombinant LYP, DiFMUP fluorescence; 0 = plate median, 100 = signal doubled;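 active means activation at 2 µM above a set limit, the mean plus 5 SD, cut at about 37% in these data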
FAK blocker: inhibitors of human focal adhesion kinase | Q05397 | biochemical FAK kinase activity assay | inhibition, %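 (tested at 7 µM)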 | 97,000 compounds, 0.84% hits
Plk1 PBD FP: blocks phosphopeptide binding to human Plk1 polo box domain | inhibition, %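 (tested at about 20 µM)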 | P53350 | Plk1 PBD phosphopeptide binding, fluorescence polarization | AID 693 | 97,000 compounds, 0.13% hits; in the data active means inhibition above about 34%, passing the limit was not always enough
Target sequence (P53350 whole entry, looked up, the tested form may be a part): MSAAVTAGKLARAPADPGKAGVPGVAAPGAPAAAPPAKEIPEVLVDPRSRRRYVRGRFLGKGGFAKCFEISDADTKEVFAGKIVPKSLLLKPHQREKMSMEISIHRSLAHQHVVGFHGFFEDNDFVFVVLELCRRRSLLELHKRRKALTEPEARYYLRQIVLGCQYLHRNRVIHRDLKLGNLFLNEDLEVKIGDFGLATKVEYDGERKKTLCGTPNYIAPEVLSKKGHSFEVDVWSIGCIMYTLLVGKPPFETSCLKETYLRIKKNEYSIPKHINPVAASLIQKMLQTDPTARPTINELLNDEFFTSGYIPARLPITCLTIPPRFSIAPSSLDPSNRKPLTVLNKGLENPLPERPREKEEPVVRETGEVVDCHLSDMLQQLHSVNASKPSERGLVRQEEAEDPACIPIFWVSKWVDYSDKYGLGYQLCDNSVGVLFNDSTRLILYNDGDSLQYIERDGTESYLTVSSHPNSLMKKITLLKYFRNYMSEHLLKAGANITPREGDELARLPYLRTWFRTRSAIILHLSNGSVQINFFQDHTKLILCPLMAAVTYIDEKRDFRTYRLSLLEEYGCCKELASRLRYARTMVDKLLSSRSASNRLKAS
PLK1 kinase inh: PLK1 (human) kinase inhibition. P53350. recombinant PLK1 kinase, TR-FRET peptide phosphorylation. inhibition, % at 10 µM. 97,000 compounds, 0.53% hits;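 active means inhibition of 50% or more in the single-concentration screen; inactive means inhibition below 50%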
LYP inh 2: blocks human PTPN22 phosphatase activity | Q9Y2R2 | recombinant LYP catalytic domain, DiFMUP fluorescence | inhibition, % at 2 µM | 96,000 compounds, 0.21% hits | AID 640;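 active means inhibition at 2 µM at or above a set limit, the screen mean plus 3 SD, cut at about 24% in these data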
EphB4 ephrin blk: antagonists of human EphB4-ephrin-B2 interaction | P54760 | EphB4 LBD / TNYL-RAW-Alexa532 peptide, fluorescence polarization | inhibition, % at 7 µM | 97,000 compounds, 0.15% hits;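 active means inhibition above the screen-wide mean inhibition plus 3 SD, cut at about 15% in these data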
FAK inh conf: FAK (human) inhibition confirmed; shares compounds with FAK blocker; FAK kinase biochemical inhibition assay; inhibition, % at 7 µM; 750 compounds, 28% hits; AID 794
A number is an active result. Unless noted, no stated cut-off is given here; in the data, active means inhibition above about 19%; inactive means the rest.

Results for CCOC(=O)c1cc2sc(C)cc2n1CC(=O)N(CC)CC ?
PTPN22 act: inactive; FAK blocker: 30; Plk1 PBD FP: inactive; PLK1 kinase inh: inactive; LYP inh 2: inactive; EphB4 ephrin blk: inactive; FAK inh conf: inactive

What do the screens show for `Cc1ccc(C(C(=O)NC(C)(C)C)N(Cc2ccco2)C(=O)CCC(=O)Nc2nccs2)cc1` (centres undefined)?
PTPN22 act: inactive; FAK blocker: inactive; Plk1 PBD FP: inactive; PLK1 kinase inh: inactive; LYP inh 2: inactive; EphB4 ephrin blk: inactive

What do the screens show for `O=C1Cc2ccccc2C(=O)N1Cc1ccccc1`?
PTPN22 act: inactive; FAK blocker: 54; Plk1 PBD FP: inactive; PLK1 kinase inh: inactive; LYP inh 2: inactive; EphB4 ephrin blk: inactive; FAK inh conf: 28

How did Cc1cc(-c2csc(NC(=O)c3ccc(=O)n(C)n3)n2)c(C)n1CC1CCCO1 (centres undefined) do in these assays?
PTPN22 act: inactive; FAK blocker: 22.0; Plk1 PBD FP: inactive; PLK1 kinase inh: inactive; LYP inh 2: inactive; EphB4 ephrin blk: inactive; FAK inh conf: inactive

Results for CCc1nnc(NC(=O)CSc2nc3c(cc2C#N)CCC3)s1 ?
PTPN22 act: inactive; FAK blocker: inactive; Plk1 PBD FP: inactive; PLK1 kinase inh: inactive; LYP inh 2: inactive; EphB4 ephrin blk: inactive

Results for CCCCNC(=O)CS(=O)Cc1nc(-c2ccc(C)cc2)oc1C (centres undefined) ?
PTPN22 act: inactive; FAK blocker: inactive; Plk1 PBD FP: inactive; PLK1 kinase inh: inactive; LYP inh 2: inactive; EphB4 ephrin blk: inactive

What do the screens show for `COc1ccc(-c2nc(CS(=O)CC(=O)NCCCN3CC(C)CC(C)C3)c(C)o2)cc1OC` (centres undefined)?
PTPN22 act: inactive; FAK blocker: inactive; Plk1 PBD FP: inactive; PLK1 kinase inh: inactive; LYP inh 2: inactive; EphB4 ephrin blk: inactive

What do the screens show for `CCC1=NNc2cccc3c(OC)ccc1c23`?
PTPN22 act: inactive; FAK blocker: 82; Plk1 PBD FP: inactive; PLK1 kinase inh: 68; LYP inh 2: inactive; EphB4 ephrin blk: inactive; FAK inh conf: 26

What do the screens show for `COc1cccc(C(=O)Nc2c(C(N)=O)oc3ccccc23)c1`?
PTPN22 act: inactive; FAK blocker: 20.8; Plk1 PBD FP: inactive; PLK1 kinase inh: inactive; LYP inh 2: inactive; EphB4 ephrin blk: inactive; FAK inh conf: inactive

Results for COc1ccc([N+](=O)[O-])cc1COc1cc(C)cc2oc(=O)cc(-c3ccccc3)c12 ?
PTPN22 act: inactive; FAK blocker: 27; Plk1 PBD FP: inactive; PLK1 kinase inh: inactive; LYP inh 2: inactive; EphB4 ephrin blk: inactive; FAK inh conf: 22

Results for CC(NC(=O)c1ccco1)c1cccc2ccccc12 (centres undefined) ?
PTPN22 act: inactive; FAK blocker: inactive; Plk1 PBD FP: inactive; PLK1 kinase inh: inactive; LYP inh 2: inactive; EphB4 ephrin blk: inactive

Results for COc1cccc(CNc2cccc3cccnc23)c1O ?
PTPN22 act: inactive; FAK blocker: inactive; Plk1 PBD FP: inactive; PLK1 kinase inh: inactive; LYP inh 2: inactive; EphB4 ephrin blk: inactive

How did CCOc1ccc(N2CC(C(=O)OC)CC2=O)cc1 (centres undefined) do in these assays?
PTPN22 act: inactive; FAK blocker: inactive; Plk1 PBD FP: inactive; PLK1 kinase inh: inactive; LYP inh 2: inactive; EphB4 ephrin blk: inactive

Results for COC(=O)c1ccccc1S(=O)(=O)Nc1ccc2cn[nH]c2c1 ?
PTPN22 act: inactive; FAK blocker: 20; Plk1 PBD FP: inactive; PLK1 kinase inh: inactive; LYP inh 2: inactive; EphB4 ephrin blk: inactive; FAK inh conf: inactive

Results for CCOC(=O)c1ccc(NC(=O)C2(c3ccccc3)CCOCC2)cc1 ?
PTPN22 act: inactive; FAK blocker: inactive; Plk1 PBD FP: inactive; PLK1 kinase inh: inactive; LYP inh 2: inactive; EphB4 ephrin blk: inactive

How did Cc1cccc(-c2nnc3n2N=C(c2ccccc2Br)CS3)c1 do in these assays?
PTPN22 act: inactive; FAK blocker: inactive; Plk1 PBD FP: inactive; PLK1 kinase inh: inactive; LYP inh 2: inactive; EphB4 ephrin blk: inactive

How did O=c1[nH]c(Nc2ccc(F)cc2)cc2ccccc12 do in these assays?
PTPN22 act: inactive; FAK blocker: 36; Plk1 PBD FP: inactive; PLK1 kinase inh: inactive; LYP inh 2: inactive; EphB4 ephrin blk: inactive; FAK inh conf: inactive

What do the screens show for `CCOc1ccc(-n2c(SCC(=O)NCc3ccco3)nnc2-c2c[nH]c3ccccc23)cc1`?
PTPN22 act: inactive; FAK blocker: inactive; Plk1 PBD FP: inactive; PLK1 kinase inh: inactive; LYP inh 2: inactive; EphB4 ephrin blk: inactive

Results for O=C1Nc2ccccc2Nc2ncccc21 ?
PTPN22 act: inactive; FAK blocker: 38.7; Plk1 PBD FP: inactive; PLK1 kinase inh: inactive; LYP inh 2: inactive; EphB4 ephrin blk: inactive; FAK inh conf: inactive

What do the screens show for `CCOc1ccc2nc(SCC#N)c(C#N)cc2c1`?
PTPN22 act: inactive; FAK blocker: 20.1; Plk1 PBD FP: inactive; PLK1 kinase inh: inactive; LYP inh 2: inactive; EphB4 ephrin blk: inactive; FAK inh conf: inactive

Results for O=C(Cn1nc(Cc2ccncc2)c2ccccc2c1=O)N1CCN(C(=O)c2ccco2)CC1 ?
PTPN22 act: inactive; FAK blocker: inactive; Plk1 PBD FP: inactive; PLK1 kinase inh: inactive; LYP inh 2: inactive; EphB4 ephrin blk: inactive

How did Cc1ccc(C(C2C(=O)CC(C)(C)CC2=O)C2C(=O)CC(C)(C)CC2=O)s1 do in these assays?
PTPN22 act: inactive; FAK blocker: 22; Plk1 PBD FP: inactive; PLK1 kinase inh: inactive; LYP inh 2: inactive; EphB4 ephrin blk: inactive; FAK inh conf: inactive

How did Cn1c(=O)c2cn(Cc3ccc(Cl)cc3)cc2n(C)c1=O do in these assays?
PTPN22 act: inactive; FAK blocker: inactive; Plk1 PBD FP: inactive; PLK1 kinase inh: inactive; LYP inh 2: inactive; EphB4 ephrin blk: inactive

Results for O=c1cc(-c2cccc3ccccc23)[nH][nH]1 ?
PTPN22 act: inactive; FAK blocker: 23; Plk1 PBD FP: inactive; PLK1 kinase inh: inactive; LYP inh 2: inactive; EphB4 ephrin blk: inactive; FAK inh conf: inactive

How did Cc1ccc(NCc2ccccc2O)cc1 do in these assays?
PTPN22 act: inactive; FAK blocker: inactive; Plk1 PBD FP: inactive; PLK1 kinase inh: inactive; LYP inh 2: inactive; EphB4 ephrin blk: inactive

Results for COc1ccc2cc3cc(C(=O)Nc4ccc5c(c4)OCCO5)oc3nc2c1 ?
PTPN22 act: inactive; FAK blocker: 43.2; Plk1 PBD FP: inactive; PLK1 kinase inh: inactive; LYP inh 2: inactive; EphB4 ephrin blk: inactive; FAK inh conf: inactive

What do the screens show for `CCOC(=O)CSC1=NC(=O)CS1`?
PTPN22 act: inactive; FAK blocker: inactive; Plk1 PBD FP: inactive; PLK1 kinase inh: inactive; LYP inh 2: inactive; EphB4 ephrin blk: inactive

Results for Cc1cc(C)nc(SCc2nnc(SCc3ccccc3Cl)o2)n1 ?
PTPN22 act: inactive; FAK blocker: inactive; Plk1 PBD FP: inactive; PLK1 kinase inh: inactive; LYP inh 2: inactive; EphB4 ephrin blk: inactive

What do the screens show for `COc1cccc(-c2cn3nc4c(nc3n2)CCCC4)c1`?
PTPN22 act: inactive; FAK blocker: 26.9; Plk1 PBD FP: inactive; PLK1 kinase inh: inactive; LYP inh 2: inactive; EphB4 ephrin blk: inactive; FAK inh conf: inactive
